uPA surface inh: blocks generation of uPA at the cell surface | cell surface uPA generation assay, qHTS | Potency, µM (titrated, usually from 38.3 µM), inactives show top-dose activity change, negative = inhibition, actives largely listed as inhibitors | 330,000 tested, 0.31% active; active = well fitted inhibition curve with a large enough effect; inconclusive = small, poorly fitted or top-dose-only effect; inactive = no such curve, though single readings can be large or run the other way; tested in mouse RAW 264.7 cells; note: % is set by controls: 0 for no effect and ±100 for the full control effect; nearly all actives have a fitted effect of over 55% in size
BCR signal inh: chronic active BCR signaling inhibition. ABC-DLBCL IkBa-CBG/CBR reporter, luminescence ratio, 4 h. Potency, µM (series often up to 46.1 µM), for inactives: at the highest dose activity change, negative = inhibition, usual class: inhibitors. 340,000 tested, 0.05% active. AID 493014; active = well fitted inhibition curve with a large enough effect in the signal ratio, with a control signal flat, not every such curve was filed as active; inconclusive = small, poorly fitted or top-dose-only effect, or effect the other way, or a change in a side signal; the % refers to the signal ratio;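 note: plate controls were basal doxycycline-induced cells for no effect and cells given 10 µM MG132 for full effect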
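Doxycycline induced both beetle luciferases in TMD8 lymphoma cells; IKK-driven degradation limits the IkappaBalpha-fused green signal, while red luminescence normalises for cell number and nonspecific effects. Compounds tested up to 46 uM, 4 hrs.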
Gal4-VP16 FLuc: inhibits Gal4-VP16 luciferase reporter, ROR gamma counter-screen. Potency, µM (series often up to 53.6 µM), for the others: at the top dose activity, negative = inhibition, hits mostly inhibitors. 310,000 tested, 3.5% active. Drosophila S2 Gal4-VP16 UAS-luciferase, luminescence, 20 h. AID 2546;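 note: Gal4-VP16 expression switched on by copper sulfate through the metallothionein promoter; % is set by controls: 0 for no effect and ±100 for the full control effect; nearly all actives have a fitted effect of over 50% in size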
RORgamma inh: inhibitors of mouse ROR gamma transcriptional activity. P51450. Drosophila S2 Gal4-RORgamma UAS-luciferase reporter, 20 h. Potency, µM (top dose mostly 53.6 µM), for the others: at the highest dose activity change, negative = inhibition, hits mostly inhibitors. 310,000 tested, 5.4% active. AID 2551; note: % is set by controls: 0 for no effect and ±100 for the full control effect; nearly all actives have a fitted effect of over 60% in size
Target sequence (P51450 whole entry, looked up, the tested form may be a part): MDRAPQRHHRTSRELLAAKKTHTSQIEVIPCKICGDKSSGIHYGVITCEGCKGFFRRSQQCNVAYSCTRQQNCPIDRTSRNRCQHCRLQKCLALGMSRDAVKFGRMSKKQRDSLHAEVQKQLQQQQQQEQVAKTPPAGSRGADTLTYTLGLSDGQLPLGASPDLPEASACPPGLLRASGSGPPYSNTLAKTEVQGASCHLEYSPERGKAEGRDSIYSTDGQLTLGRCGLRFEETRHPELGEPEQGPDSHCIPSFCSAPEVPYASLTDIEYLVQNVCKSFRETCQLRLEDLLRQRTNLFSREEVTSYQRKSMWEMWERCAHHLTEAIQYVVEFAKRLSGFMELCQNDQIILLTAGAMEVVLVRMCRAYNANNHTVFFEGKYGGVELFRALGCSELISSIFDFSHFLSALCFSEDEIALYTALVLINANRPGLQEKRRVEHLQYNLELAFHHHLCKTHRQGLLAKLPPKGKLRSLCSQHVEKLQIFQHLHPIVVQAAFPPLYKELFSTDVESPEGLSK
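Stable Schneider cell line, Gal4 DNA-binding domain fused to ROR gamma, UAS-luciferase. Cmpd 1 hr RT → CuSO4 700 uM final → 20 hr RT → luciferase reagent 10 min → luminescence.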
Mito fusion yeast: inhibitors of mitochondrial division or activators of mitochondrial fusion | 320,000 tested, 0.23% active | Potency, µM (titrated, usually from 46.1 µM), for the others: at the top dose growth rescue (activation), actives largely listed as activators | S. cerevisiae fusion-defective mutant growth rescue, CellTiterGlo 48 h | AID 485298; note: % of control where 0% means no effect; nearly all actives have a fitted effect of over 45% in size
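Read-out: ATP-based luminescence (CellTiterGlo, 10 min ambient) reporting growth of fusion-defective ts yeast after 48 hours at 37C on glycerol/ethanol YPEG medium in the presence of compound.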
a7 integrin act: activates integrin-mediated alleviation for muscular dystrophy; alpha7betagal myoblasts, beta-gal FDG fluorescence, 48 h; Potency, µM (highest dose often 38.3 µM), without a hit: top-dose activation, hits mostly activators; 350,000 tested, 0.064% active;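 note: 100% = response of the positive control SU9516; nearly all actives have a fitted effect of over 60% in size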
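Alpha7betagal+/- myoblasts (passage 13) were plated 16-24 hr, then exposed to compounds (1:260 dilution of DMSO stock) for 48 hours at 37C. After MPER lysis, β-galactosidase reporter activity was read as FDG fluorescence (ex 480/em 540) after 30 minutes.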
* = called active by the depositor; u = inconclusive; x = not tested or not shown; [ ] = remark or other dose. Sampled rows, rich in hits. Any-hit rate of the full collection: about 5.5%. Unless noted, calls come from the whole dose curve; as a rule, active = well fitted curve in the direction sought with a large enough effect; inconclusive = small, poorly fitted or top-dose-only effect, or another doubt; inactive = no such curve, though single readings can be large; an effect the other way counts as inactive or inconclusive. Potency is the fitted concentration of half-maximal effect.

SMILES	uPA surface inh	BCR signal inh	Gal4-VP16 FLuc	RORgamma inh	Mito fusion yeast	a7 integrin act
Cc1ccc(S(=O)(=O)N2CCN(C(=O)COC(=O)CCOc3ccccc3C)CC2)c(C)c1	0.0%	6.5%	x	x	14.6%	-10.3%
O=C(CCc1ccccc1)NNC(=S)Nc1ccc(F)cc1	0.5%	-0.9%	u	3.55µM*	-2.4%	-6.9%
O=C(CSc1nnc2scc(-c3ccccc3)n12)N1CCN(Cc2ccccc2)CC1	-3.6%	u	-8.2%	8.91µM*	-1.9%	-10.9%
CCCCCCCCCCCCCCCCCC(=O)OCC(O)CO (stereo unspecified)	x	x	-12.8%	5.1%[10 µM]	x	x
CC1CCN(c2ccc(C(=O)Nc3ccc4c(c3)OCO4)cc2[N+](=O)[O-])CC1	4.9%	u	1.9%	u	u	-43.7%
COc1ccc(NC(=O)C(=O)c2cn(CC(=O)N3CCCC3)c3ccccc23)cc1	-58.7%	u	21.8%	19.4%	2.8%	-12.4%
COc1ccccc1N1CCN(c2cc(=O)n(Cc3ccc(F)cc3)c(=O)[nH]2)CC1	2.82µM*	1.4%	-10.6%	25.5%	-0.9%	11.9%
CCCCn1c(-c2cccnc2)n[nH]c1=S	0.6%	2.8%	-27.6%	u	1.5%	29.5%
CC(C)c1cc(C(=O)NC2CCCc3c2cnn3-c2ccccc2F)no1 (stereo unspecified)	u	5.7%	11.2µM*	-28.9%	-18.8%	-5.4%
O=C(CCl)N1N=C(c2ccco2)CC1c1cccs1 (stereo unspecified)	-13.0%	u	15.8µM*	10µM*	-9.3%	-46.3%
Cc1c(Cl)cnc(NC(=O)COC(=O)[C@H](C)NC(=O)c2ccccc2)c1Cl	-3.5%	0.7%	x	x	-0.1%	0.3%
Cc1ccc(C(=O)NC(=S)Nc2ccc(Oc3ccc(Cl)cc3)cc2)cc1	9.5%	8.4%	u	0.891µM*	-6.4%	18.6%
O=C(c1ccccc1)N1N=C(C(F)(F)F)CC1(O)c1ccc(F)cc1 (stereo unspecified)	4.1%	u	u	20µM*	-0.3%	5.1%
COC(=O)CCS(=O)(=O)c1nc(-c2ccccc2)cc(C(F)(F)F)n1	x	u	5.62µM*	7.08µM*	-9.5%	-70.3%
COc1ccc(C(=O)Nc2nc(CC(=O)NCc3ccc(F)cc3)cs2)cc1	-18.7%	-3.4%	x	x	6.5%	-13.5%
Cc1cccc(C(=O)NC(=S)Nc2ccc(S(=O)(=O)N3CCN(C)CC3)cc2)c1	-4.1%	2.2%	u	12.6µM*	-4.0%	-3.9%
Cc1ccc(-c2nc3sc(CCNC(=O)c4ccc(C)c(C)c4)c(C)n3n2)cc1	x	-0.7%	x	x	x	x
N#C/C(=C(/O)c1cccs1)c1nc2ccccc2[nH]1	-4.8%	u	u	u	8.8%	19.2%
CCOC(=O)c1ccc(NC(=O)CSc2cc(=O)n(CC)c3ccccc23)cc1	x	-27.6%	x	x	x	x
CC(C)(C)OC(=O)NCCCC[C@H](NC(=O)c1nc[nH]c1C(=O)NC(c1ccccc1)c1ccccc1)C(=O)OC(C)(C)C	u	16.0%	u	10µM*	-1.5%	-12.2%
c1ccc(CSc2nc3ncncc3[nH]2)cc1	0.0%	-8.9%	-2.9%	-1.9%	-1.6%	0.0%
CCN(C(=O)COC(=O)CCNS(=O)(=O)c1ccccc1F)c1c(N)n(Cc2ccccc2)c(=O)[nH]c1=O	0.8%	1.7%	x	x	x	3.6%
COc1ccc(NC(=O)C23CC4CC(C2)CC(n2cnc(Br)n2)(C4)C3)c(OC)c1	-1.1%	u	-41.1%	5.62µM*	6.3%	19.8%
CCCn1c(Nc2nc3ccccc3n2C)nc2ccccc21	-12.4%	u	-11.3%	-38.1%	0.9%	-67.7%
Cc1[nH]c2ccccc2c1C(=O)COC(=O)c1nccnc1N	-0.6%	u	x	x	1.3%	-11.7%
SMILES	uPA surface inh	BCR signal inh	Gal4-VP16 FLuc	RORgamma inh	Mito fusion yeast	a7 integrin act
Cc1noc(C)c1-c1nc(N(C)Cc2ccco2)c2ccccc2n1	x	x	-6.5%	-14.8%	x	x
Cc1scc(C(=O)N/N=C/c2ccsc2)c1C	6.31µM*	2.7%	u	u	-22.5%	-10.7%
CC(=O)OCCCNc1cc(Sc2nc3ccccc3s2)c2nonc2c1[N+](=O)[O-]	-1.6%	-7.4%	5.01µM*	3.55µM*	11.4%	12.2%
O=[N+]([O-])c1cccc(S(=O)(=O)NCc2ccncc2)c1	-0.3%	-12.9%	10µM*	23.4%	1.8%	-48.4%
CCOC(=O)C1CCN(S(=O)(=O)c2cn(C)cn2)CC1	1.9%	-0.3%	0.1%	-31.8%	-0.6%	10.4%
CCNc1nc(CC)nc2c1oc1ccccc12	x	12.9%	1.5%	-28.7%	-9.3%	19.5%[7.66 µM]
COC(=O)[C@@H]1C[C@@]2(O)[C@H](O)[C@H](O)[C@H](O)C[C@H]2N1Cc1ccc(N2CCN(C)CC2)cc1	x	x	3.8%	13.0%	x	x
COc1cccc(C2C=C(c3cccs3)Nc3ncnn32)c1OC (stereo unspecified)	1.8%	0.6%	u	11.2µM*	0.2%	32.8%
Cn1c(OCc2cccnc2)nc2c1c(=O)n(Cc1ccc(Cl)cc1)c(=O)n2C	1.2%	x	x	x	x	-9.3%
Cc1ccccc1C(=O)O/N=C(\N)c1ccc([N+](=O)[O-])cc1	-1.6%	-6.8%	u	-17.5%	4.3%	-12.8%
COc1ccc(-c2n[nH]c(=S)n2CC(C)C)cc1	-1.1%	-12.7%	u	10µM*	2.1%	-15.6%
ClCC(CNCc1ccccc1)c1ccccc1 (stereo unspecified)	-4.7%	x	x	x	x	7.1%
CN1/C(=C/C(=O)CSc2ccccc2C(=O)O)C(C)(C)c2ccccc21	2.3%	u	-7.4%	1.7%	2.9%	0.0%
S=C(NCCc1ccccc1)Nc1ccc(N2CCCCC2)cc1	7.2%	7.4%	u	7.94µM*	-44.3%	-5.5%
CCN1CCN(c2ccc(S(=O)(=O)N3CCCCC3)cc2NC(=O)COc2ccc(Cl)c(C)c2)CC1	4.5%	0.7%	-26.8%	0.1µM*	-8.1%	-3.9%
O=C(/C=C/c1ccccc1Cl)c1ccc[nH]1	-8.2%	u	27.7%	-34.4%	14.1µM*	-41.1%
Cc1ccnc(SCc2cc(=O)c(OC(=O)c3ccco3)co2)n1	1.2%	-19.2%	-1.5%	0.3%	-1.9%	11.9%
COCCN(Cc1ccccc1)C(=S)Nc1ccc(Cl)cc1	-1.5%	u	-1.7%[10 µM]	7.08µM*	-4.1%	-6.1%
C#Cc1ccc2c(c1)C(=O)N(C)Cc1c(C(=O)OCCCOC(=O)c3ncn4c3CN(C)C(=O)c3cc(C#C)ccc3-4)ncn1-2	x	x	-5.8%	-12.8%	x	x

Screens: PubChem, National Center for Advancing Translational Sciences (NCATS)
